Reference: the supplement of paper PMC3484114
± gives the standard deviation.

test system: OVCAR-3-derived ovarian cancer stem-like cells (spheroids); experiment: cell growth relative to untreated control; higher = more growth (less inhibition); details: 2.29 µM; 96 h
How it was run: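 Percent growth was calculated against untreated wells once blanks were subtracted and Grubbs outliers removed. The cells were OVCAR-3 spheroid-derived stem-like cells, trypsinized and plated at 50,000 cells/mL in stem cell medium on ultra-low attachment 96-well plates for a 24 h preincubation. They were then exposed to compounds at 2.29 uM for 96 h at 37°C, 5% CO2, in 4 replicate wells, and viability was measured by TOX8 resazurin fluorescence (ex 560/em 590 nm) after 4 h.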

Row | SMILES | cell growth
1 | Nc1nc(N)c(-c2cccc(C(F)(F)F)c2)c(Cc2cccc(C(F)(F)F)c2)n1 | 114 ± 34%
2 | O=C1C(CN2CCCCC2)CCCC1CN1CCCCC1 (centres undefined) | 62.5 ± 28%
3 | Cc1cc(Cl)cc2c1NC(=O)C2(O)C(C(=O)c1ccccc1)c1ccccc1 (centres undefined) | 94.9 ± 12%
4 | COc1ccc(S(=O)(=O)N/N=C/C(=O)O)cc1 | 117 ± 15%
5 | Cc1cc2nc(C=C(C(F)(F)F)C(F)(F)F)oc2cc1C | 130 ± 36%
6 | COc1ccc2c(c1[N+](=O)[O-])CC[C@@H]1[C@@H]2CC[C@]2(C)C(=O)CC[C@@H]12 | 152 ± 33%
7 | COC(=O)C1CCC(=O)N1C(c1ccc(OC)cc1)c1cc(OC)c(OC)c(OC)c1 (centres undefined) | 18.5 ± 9.1%
8 | COc1cccc(/C=N\NC(=O)C(C)SC(C)C(=O)N/N=C/c2cccc(OC)c2)c1 (centres undefined) | 100 ± 33%
9 | NC(=O)NO | 107 ± 15%
10 | O=C(N=Nc1c(O)[nH]c2ccccc12)c1ccccc1O | 105 ± 11%
11 | O=C(c1nc2ccc(Cl)cc2[nH]c1=O)C(O)c1ccc2c(c1)OCO2 (centres undefined) | 109 ± 61%
12 | CN(NC1=NCCO1)c1ccc2ccccc2c1 | 117 ± 18%
13 | CCOC(=O)NC(Nc1ccc(F)cc1)(C(=O)OCC)C(F)(F)F (centres undefined) | 199 ± 130%
14 | Nc1nc(N)c2cc(Sc3cccc(C(F)(F)F)c3)ccc2n1 | 94.4 ± 24%
15 | O=C(CC1(O)C(=O)Nc2c(Cl)ccc(Cl)c21)c1ccc(Cl)cc1 (centres undefined) | 142 ± 53%
16 | O=c1[nH]c(=O)n(C2OC(CO)C(O)C2O)cc1F (centres undefined) | 19.2 ± 4.6%
17 | CCCCCC(/C=C/[C@@H]1CC(=O)C[C@H]1O[Si](C)(C)C(C)(C)C)OCOCCOC (some centres undefined) | 110 ± 24%
18 | O=C1c2cccc(NCCCNCCO)c2C(=O)c2cccc(NCCCNCCO)c21 | 57.9 ± 16%
19 | CNC(=S)N/N=C/c1ccc([N+](=O)[O-])s1 | 87.9 ± 21%
20 | CN(N=O)C(=O)N[C@@H]1[C@@H](O)[C@H](O)[C@@H](CO)O[C@@H]1O | 104 ± 29%

Row | SMILES | cell growth
21 | CC1=NC(C(C)C)C(=O)O1 (centres undefined) | 122 ± 74%
22 | Cc1ccccc1NC(=O)C(=O)C(C#N)c1ccccc1C (centres undefined) | 7.3 ± 3.2%
23 | CC1=C(O)c2ccccc2C(=O)C1=O | 91.9 ± 56%
24 | Cc1ccc(C)c2c(N=Nc3ccccc3[N+](=O)[O-])c(O)[nH]c12 | 138 ± 41%
25 | CCN(CC)CCOc1ccc(C(O)(Cc2ccc(OC)cc2)c2ccccc2)cc1 (centres undefined) | 118 ± 40%
26 | CN1CCN(CCSC2Cc3cc(Cl)ccc3Sc3ccccc32)CC1 (centres undefined) | 151 ± 26%
27 | Cc1ccc(Nc2nc(C)c(C(/C=C/c3ccc(/C=C/C(=N\NC(=O)C[n+]4ccccc4)c4sc(Nc5ccc(C)cc5[N+](=O)[O-])nc4C)cc3)=N/NC(=O)C[n+]3ccccc3)s2)c([N+](=O)[O-])c1 | 110 ± 11%
28 | O=c1[nH]c(=O)n(C2CCCO2)cc1F (centres undefined) | 24.9 ± 6.8%
29 | COC1CC(C)C(OC)c2cc(O)cc(c2O)NC(=O)/C(C)=C/C=C\C(C)C(OC(N)=O)/C(C)=C/C(C)C1OC (centres undefined) | 29 ± 4.8%
30 | Nc1nc(SCc2ccccc2Cl)c2[nH]cnc2n1 | 106 ± 13%
31 | O=c1cnn(C2OC(CO)C(O)C2O)c(=S)[nH]1 (centres undefined) | 100 ± 24%
32 | CN(Cc1cnc2nc(N)nc(N)c2n1)c1ccc(C(=O)N[C@@H](CCC(=O)O)C(=O)O)cc1 | 96.7 ± 31%
33 | Cc1ccc(N=N/C(=N\NC(=O)c2ccc(C)cc2)c2ccc(N(CCC#N)CCC#N)cc2C)cc1 | 74.4 ± 26%
34 | N#CC1(C#N)C2C=CC(c3coc4cccc2c34)C1(C#N)C#N (centres undefined) | 20.9 ± 5.5%
35 | Cc1c(N=Cc2ccc(N(CCC#N)CCC#N)cc2)c(=O)n(-c2ccccc2)n1C | 133 ± 36%
36 | NC1N=C(c2ccc(Cl)cc2)C2=C(N1)c1ccccc1CC2 (centres undefined) | 85.7 ± 6.7%
37 | Cn1cnc([N+](=O)[O-])c1Sc1nnc(-c2cccnc2)n1C | 151 ± 61%
38 | Cc1nc(-c2cccnc2)sc1C(=O)/C=C/c1ccc(Cl)cc1Cl | 114 ± 34%
39 | COc1ccc2c(c1)CCc1c-2n[nH]c1-c1[nH]nc2c1CCc1cc(OC)ccc1-2 | 87.5 ± 18%
